Consider six molecules from PubChem BioAssay (NCI).

Structures are written as SMILES. The panel holds about 83,000 compounds, 20% with a hit somewhere; the sample as a whole holds those more often.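 Treatment: one concentration, 48 hours, 96-well format. Scoring: percent growth, with anything below 10 considered active.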 Unmarked numbers belong to inactive results. Calls of active or inactive are those of the source.

Among the test systems are HCT-15 colon; HT29 colon; SNB-75 CNS; SNB-19 CNS; U251 CNS; PC-3 prostate; SK-MEL-5 melanoma; UACC-62 melanoma; LOX IMVI melanoma; SK-MEL-28 melanoma; SK-MEL-2 melanoma; SN12C renal; UO-31 renal; TK-10 renal; ACHN renal; CAKI-1 renal; CCRF-CEM leukemia; MOLT-4 leukemia; A498 renal.
Holding throughout (assay): NCI-60 one-dose screen, 48 h (100 = growth as untreated, 0 = no growth, -100 = all killed)
Common to all, as to details: 10 µM

In the case of `COc1c(-c2c3sc(=O)[nH]c3nc3c2c(=O)[nH]n3C(C)C)cc2c(c1OC)OCO2`, the growth in the test with HCT-15 colon is 99.6%; in the test with HT29 colon, 102%; in the test on SNB-75 CNS it was 92.7%; in the test on SNB-19 CNS it was 98.7%; with U251 CNS, 97.9%; in the test with PC-3 prostate, 92.6%. Moreover, the growth with SK-MEL-5 melanoma was 102%; in the test with UACC-62 melanoma, 99.4%; in the test on LOX IMVI melanoma, 92.3%; in the test with SK-MEL-28 melanoma, 112%; in the test with SK-MEL-2 melanoma, 85.3%; in the test with SN12C renal it was 95.5%. Also, the growth is 78.9% in the test on UO-31 renal; 98.7% in the test on TK-10 renal; 91.4% in the test with ACHN renal; 93.3% in the test with CAKI-1 renal; 95% in the test with CCRF-CEM leukemia; 94.5% with MOLT-4 leukemia.

As to `Nc1c(CNCc2nnn(Cc3ccccc3)c2N)nnn1Cc1ccccc1`, the growth in the test with HCT-15 colon is 93.9%; with HT29 colon, 105%; in the test on SNB-75 CNS, 99%; with SNB-19 CNS, 103%; with U251 CNS, 97.6%; in the test on PC-3 prostate, 98.9%. In addition, the growth in the test with SK-MEL-5 melanoma is 104%; with UACC-62 melanoma, 102%; in the test on LOX IMVI melanoma it was 95.3%; in the test with SK-MEL-28 melanoma it was 115%; with SK-MEL-2 melanoma, 103%; in the test on SN12C renal it was 99%. In addition, the growth in the test with UO-31 renal is 86.5%; with TK-10 renal, 102%; with ACHN renal it was 99.6%; in the test on CAKI-1 renal it was 101%; with CCRF-CEM leukemia, 95.4%; with MOLT-4 leukemia, 102%.

`O=C1/C(=C/c2ccc(O)cc2)CSc2ccc(Cl)cc21`: the growth was 53.9% with HCT-15 colon; 69.3% with HT29 colon; 93.8% in the test on SNB-75 CNS; 88.4% with SNB-19 CNS; 74.8% in the test on U251 CNS; 58.9% with PC-3 prostate. The growth with SK-MEL-5 melanoma was 80.9%; in the test on UACC-62 melanoma it was 71.8%; with LOX IMVI melanoma, 49.3%; with SK-MEL-28 melanoma, 107%; with SK-MEL-2 melanoma, 97.8%; in the test on SN12C renal it was 81.5%. Moreover, the growth in the test on UO-31 renal was 73.1%; in the test with TK-10 renal, 103%; with ACHN renal it was 88.9%; in the test on CAKI-1 renal it was 79.9%; in the test on A498 renal, 99.5%; with CCRF-CEM leukemia, 12.4%. For the same molecule, the growth in the test on MOLT-4 leukemia is 22.3%.

Turning to `CCOC(=O)c1ccc(N(C=O)CCC(=O)CCl)cc1`, the growth with HCT-15 colon is 17.8%; with HT29 colon, 1.42% (active); in the test on SNB-75 CNS it was 26.5%; with SNB-19 CNS, 59.4%; with U251 CNS it was 4.55% (active); with PC-3 prostate, 26%. Also, the growth with SK-MEL-5 melanoma was 2.68% (active); with UACC-62 melanoma, 13%; with LOX IMVI melanoma it was 3.93% (active); in the test with SK-MEL-28 melanoma, 34%; in the test with SK-MEL-2 melanoma it was 15.3%; in the test on SN12C renal, 7.96% (active). Besides, the growth is -86.3% (active) in the test on UO-31 renal; -18% (active) with TK-10 renal; -37.4% (active) in the test on ACHN renal; -19.9% (active) with CAKI-1 renal; -13.5% (active) with A498 renal; -31.4% (active) in the test with CCRF-CEM leukemia. Moreover, the growth with MOLT-4 leukemia is -13.7% (active).

As for `O=NN(CC(=O)N/N=C/C=C\c1ccccc1)CC(=O)N/N=C/C=C/c1ccccc1`, the growth in the test with HCT-15 colon was 94%; with HT29 colon it was 110%; in the test with SNB-75 CNS, 72.9%; in the test with SNB-19 CNS, 92.5%; in the test on U251 CNS, 89%; in the test on PC-3 prostate it was 85.2%. In addition, the growth in the test with SK-MEL-5 melanoma was 84.9%; in the test on UACC-62 melanoma, 101%; with LOX IMVI melanoma, 87.6%; with SK-MEL-28 melanoma, 99.4%; in the test with SK-MEL-2 melanoma, 111%; in the test with SN12C renal, 78.1%. The growth with UO-31 renal is 91.9%; in the test on TK-10 renal, 131%; with ACHN renal, 86.4%; with CAKI-1 renal, 91.3%; with A498 renal it was 105%; with CCRF-CEM leukemia, 94.9%. In the test on MOLT-4 leukemia, the growth was 96.9%.

Consider `COc1nc2c(c(=O)[nH]1)C(c1ccc(Oc3ccnc4cc(Cl)ccc34)c(OC)c1)C=C(c1cc(OC)c(OC)c(OC)c1)N2` (configuration not stated), for which the growth in the test with HCT-15 colon is 98.8%; in the test on HT29 colon it was 89.8%; in the test with SNB-75 CNS, 91.9%; in the test on SNB-19 CNS, 89.1%; in the test on U251 CNS it was 97.4%; in the test on PC-3 prostate, 87.2%. The growth was 95.1% in the test with SK-MEL-5 melanoma; 95.9% in the test with UACC-62 melanoma; 95.5% in the test on LOX IMVI melanoma; 116% with SK-MEL-28 melanoma; 82.6% with SK-MEL-2 melanoma; 90.7% with SN12C renal. In addition, the growth is 74.5% in the test with UO-31 renal; 103% in the test with TK-10 renal; 102% in the test on ACHN renal; 94.1% with CAKI-1 renal; 81.9% with A498 renal; 87.4% in the test on CCRF-CEM leukemia. Also, in the test on MOLT-4 leukemia, the growth is 78%.
